This is a sample that favours compounds with a hit; in the whole collection about 12% have one here.
L3MBTL1 block – L3MBTL1 (human) inhibition. actives 0.66% (n = 230,000). Potency, µM (doses to about 57.1 µM), inactives show top-dose activity, negative = inhibition, most hits filed as inhibitors. AlphaScreen L3MBTL1–H3K9me1 peptide binding; note: % is set by controls: 0 for no effect and ±100 for the full control effect; nearly all actives have a fitted effect of over 60% in size
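First, the protein-peptide complex forms for 30 min at room temperature (L3MBTL1 50 nM, biotinylated H3K9me1 peptide 75 nM). Next, compounds are pin-transferred and incubated 30 min. Finally, AlphaScreen beads are added and read after 30 min.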
JMJD2A Tudor – JMJD2A Tudor domain (human) inhibition; O75164; AlphaScreen JMJD2A-Tudor / H3K4me3 peptide binding; actives 4.4% (n = 390,000); AID 504339; Potency, µM (series often up to 114 µM), for inactives: at the highest dose activity change, negative = inhibition, most hits filed as inhibitors; note: % is set by controls: 0 for no effect and ±100 for the full control effect; nearly all actives have a fitted effect of over 50% in size
HP1b chromo inh – blocks HP1-beta chromodomain binding to methylated histone tails; P83916; AlphaScreen HP1-beta / biotin-H3K9me3 peptide binding; Potency, µM (titrated, usually from 114 µM), for inactives: top-dose activity change, negative = inhibition, most hits filed as inhibitors; actives 0.56% (n = 390,000); AID 540317; note: nearly all actives have a fitted effect of over 70% in size
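AlphaScreen: HP1-beta (50 nM) preformed 30 min with biotin-H3(1-18)K9me3 peptide (50 nM) in PBS pH 7.4, 0.01% Tween-20. Compound added for 30 min at RT, then streptavidin donor/nickel chelate acceptor beads (10 ug/mL) for 30 min.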
BAZ2B inh – blocks human BAZ2B. Q9UIF8. AlphaScreen BAZ2B-H3K14Ac peptide displacement. Potency, µM (highest dose often 114 µM), for inactives: at the top dose activity change, negative = inhibition, actives largely listed as inhibitors. actives 4.4% (n = 360,000); note: % is set by controls: 0 for no effect and ±100 for the full control effect; nearly all actives have a fitted effect of over 60% in size
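BAZ2B 50 nM plus b-H3(5-23)K14Ac 50 nM, PBS pH 7.4/0.01% Tween-20, 30 min RT; compound added (max 110 uM), 30 min RT; streptavidin donor/Ni-chelate acceptor beads 10 ug/mL final, 20 min dark; AlphaScreen read.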
Sfp PPTase inh – blocks B. subtilis Sfp PPTase activity | Q9F4F7 | Biochemical Sfp PPTase activity, qHTS | Potency, µM, for inactives: largest response in the series, negative = inhibition, usual class: inhibitors | actives 3.5% (n = 310,000);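 note: the enzyme is Sfp with the accession as filed and its product quenches rhodamine fluorescence; 0% = enzyme reaction without inhibitor and -100% = no enzyme wells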
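With Hepes-Na pH 7.6 buffer containing 10 mM MgCl2, Sfp (15 nM) modified BHQ-2-YbbR (12.5 uM) using rhodamine-CoA (5 uM). Two reads 30 minutes apart at 525/598 nm yielded each well's rate.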
G9a inh – inhibitors of human histone lysine methyltransferase G9a; Q96KQ7; G9a H3K9 monomethylation, AlphaScreen, 2 h; Potency, µM (highest dose often 102 µM), without a hit: at the highest dose activity, negative = inhibition, hits mostly inhibitors; actives 8.8% (n = 350,000); AID 504332; note: % is set by controls: 0 for no effect and ±100 for the full control effect; nearly all actives have a fitted effect of over 75% in size
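Step 1: enzyme (final 20 nM) with compound, 15 min RT. Step 2: substrate peptide 500 nM and SAM 20 uM, 2 h RT. Step 3: anti-H3K9me1 antibody and AlphaScreen beads, 10 min, then plate read.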
Starred values were filed as active, the others as inactive; [ ] = remark or other dose. Calls come from the whole dose curve; as a rule, active = well fitted curve in the direction sought with a large enough effect; inconclusive = small, poorly fitted or top-dose-only effect, or another doubt; inactive = no such curve, though single readings can be large; an effect the other way counts as inactive or inconclusive. Potency is the fitted concentration of half-maximal effect.

How did CCN(CCN(C)C)C(=O)c1ccc2c(c1NCCO)C(=O)c1ccccc1C2=O do in these assays?
JMJD2A Tudor: -28%; HP1b chromo inh: inconclusive; BAZ2B inh: 50µM*; Sfp PPTase inh: inconclusive; G9a inh: 16µM*

How did CN(C)c1ccc(N=Nc2ccc(C(=O)O)cc2)cc1 do in these assays?
JMJD2A Tudor: 25µM*; HP1b chromo inh: -25%[57 µM]; BAZ2B inh: 35µM*; Sfp PPTase inh: 79µM*; G9a inh: 10µM*

How did O=c1c2ccccc2nc(N/N=C/c2ccc(O)cc2)n1O do in these assays?
L3MBTL1 block: -2%; JMJD2A Tudor: -13%; HP1b chromo inh: -9%; BAZ2B inh: 2%; Sfp PPTase inh: 35µM*; G9a inh: inconclusive

How did O=C(c1ccco1)N1CCN(C(=O)C2CC2)CC1 do in these assays?
L3MBTL1 block: 3%; JMJD2A Tudor: -12%; HP1b chromo inh: 52%; BAZ2B inh: -4%; Sfp PPTase inh: 14%; G9a inh: inconclusive

Results for COc1ccc(N2CCN(C(=O)COc3ccccc3C#N)CC2)cc1 ?
JMJD2A Tudor: -26%; HP1b chromo inh: 1%; BAZ2B inh: -32%; G9a inh: inconclusive

Results for FC(F)(F)C(F)(F)c1nnc2ccc(-n3ccnc3)nn12 ?
JMJD2A Tudor: -8%; HP1b chromo inh: 38%; BAZ2B inh: -2%; Sfp PPTase inh: 21%; G9a inh: -36%

How did COc1ccccc1-n1c(CNC(=O)c2cccs2)n[nH]c1=S do in these assays?
JMJD2A Tudor: inconclusive; HP1b chromo inh: 13%; BAZ2B inh: -17%; Sfp PPTase inh: 6%; G9a inh: inconclusive

Results for COc1cccc(C(=O)NCCS(=O)(=O)N2CCCC2)c1 ?
L3MBTL1 block: 2%; JMJD2A Tudor: -8%; HP1b chromo inh: 20%; BAZ2B inh: -2%; G9a inh: 32µM*

How did Cc1cc(C)c(NC(=O)CCN2CCCCC2)c(C)c1 do in these assays?
JMJD2A Tudor: -9%; HP1b chromo inh: 38%; BAZ2B inh: 0%; G9a inh: 7%[59 µM]

What do the screens show for `O=C(CSc1nnc(SCc2ccccc2)s1)N/N=C/C=C/c1ccco1`?
L3MBTL1 block: 28µM*; JMJD2A Tudor: 40µM*; HP1b chromo inh: 25µM*; BAZ2B inh: 25µM*; Sfp PPTase inh: 35µM*; G9a inh: 13µM*

Results for COc1ccc(CNc2nc(N)nc3nc[nH]c23)cc1 ?
JMJD2A Tudor: -9%; HP1b chromo inh: 21%

How did CN1CCN(c2ccc(NC(=O)c3ccc(Cl)cc3)cn2)CC1 do in these assays?
L3MBTL1 block: -18%; JMJD2A Tudor: -6%; HP1b chromo inh: 9%; BAZ2B inh: -26%; Sfp PPTase inh: 13%; G9a inh: inconclusive

How did Cc1cccc(N2CCN(S(=O)(=O)c3cccc4nonc34)CC2)c1C do in these assays?
L3MBTL1 block: inconclusive; JMJD2A Tudor: inconclusive; HP1b chromo inh: -18%; BAZ2B inh: inconclusive; Sfp PPTase inh: 5%; G9a inh: 20µM*

Results for O=C(Nc1ccc(OC(F)(F)F)cc1)c1ccc2nc[nH]c2c1 ?
L3MBTL1 block: 1%; JMJD2A Tudor: -13%; HP1b chromo inh: 24%; BAZ2B inh: -38%; Sfp PPTase inh: 4%; G9a inh: 50µM*

What do the screens show for `COc1ccc(CCNC(=O)CCn2c(=O)c3cccn3c3ccc(F)cc32)cc1OC`?
JMJD2A Tudor: -10%; HP1b chromo inh: 4%; BAZ2B inh: -20%; G9a inh: -8%[59 µM]

How did O=C(c1ccc2c(c1)N(Cc1ccccc1)C(=O)c1ccccc1S2(=O)=O)N1CCOCC1 do in these assays?
JMJD2A Tudor: -12%; HP1b chromo inh: 14%; BAZ2B inh: -14%; G9a inh: 0%[59 µM]

How did COc1ccc(S(=O)(=O)N2CCN(Cc3cccc(OC)c3)CC2)cc1 do in these assays?
L3MBTL1 block: -3%; JMJD2A Tudor: -4%; HP1b chromo inh: 45%; BAZ2B inh: 5%; Sfp PPTase inh: 16%; G9a inh: 9%

How did Cc1nn(-c2ccccc2)c2[nH]c(=O)c(CNc3ccc(N4CCOCC4)cc3)cc12 do in these assays?
L3MBTL1 block: -20%; JMJD2A Tudor: inconclusive; HP1b chromo inh: inconclusive; BAZ2B inh: 45µM*; Sfp PPTase inh: 45µM*; G9a inh: 32µM*

Results for CNS(=O)(=O)c1ccc(C)cc1 ?
JMJD2A Tudor: -19%; HP1b chromo inh: 15%; BAZ2B inh: 8%; Sfp PPTase inh: 11%; G9a inh: 21%[59 µM]

How did COc1ccc(NC(=O)Cn2cnc3ccc(S(=O)(=O)N4CCC(C)CC4)cc3c2=O)cc1Cl do in these assays?
JMJD2A Tudor: -22%; HP1b chromo inh: 72%; BAZ2B inh: 1%; G9a inh: 27%[59 µM]

What do the screens show for `Cc1nc2nc(SCC(=O)c3ccc([N+](=O)[O-])cc3)[nH]c2cc1Br`?
L3MBTL1 block: 8%; JMJD2A Tudor: inconclusive; HP1b chromo inh: 0%; BAZ2B inh: 4%; Sfp PPTase inh: -3%; G9a inh: 20µM*

Results for O=[N+]([O-])c1c(Nc2ccccn2)cc(Cl)c2nonc12 ?
JMJD2A Tudor: inconclusive; HP1b chromo inh: inconclusive; BAZ2B inh: inconclusive; Sfp PPTase inh: 7.9µM*; G9a inh: 0.71µM*

What do the screens show for `COc1ccc(O)c(CN2CCCC(N3CCN(c4ccc(F)cc4)CC3)C2)c1` (stereo not drawn)?
L3MBTL1 block: -14%; JMJD2A Tudor: -32%; HP1b chromo inh: -4%; BAZ2B inh: inconclusive; Sfp PPTase inh: 10%; G9a inh: inconclusive

Results for CC(C)N1CCc2c(sc(NC(=O)c3ccc(S(=O)(=O)N4CCc5ccccc54)cc3)c2C(N)=O)C1 ?
L3MBTL1 block: -21%; JMJD2A Tudor: inconclusive; HP1b chromo inh: 3%; BAZ2B inh: inconclusive; Sfp PPTase inh: -32%; G9a inh: 18µM*

Results for CCOC(=O)c1c(NC(=O)C2C3CCC(O3)C2C(=O)O)sc(C)c1-c1ccc(F)cc1 (stereo not drawn) ?
L3MBTL1 block: 38%; JMJD2A Tudor: -2%; HP1b chromo inh: 27%; BAZ2B inh: 8%; Sfp PPTase inh: 4%

Source: PubChem BioAssay
